Consider ten compounds from PubChem BioAssay (NCI).

Assay [1] can be described thus: NCI Yeast Anticancer Drug Screen. Data for the rad50 strain (AID 155).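 Also: 0% = growth of vehicle-only cultures of the same strain.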 Conditions: S. cerevisiae rad50 strain growth inhibition, hits give high values. Put shortly: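 Cells are treated with compound, grown, and their growth is then scored against vehicle-only cultures of the same repair-deficient yeast strain.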
A short description of assay [2]: NCI Yeast Anticancer Drug Screen. Data for the mec2-1 strain (AID 157). The conditions noted are these: S. cerevisiae mec2-1 strain, hits give high values. Summed up: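 Test agents were screened against the mec2-1 yeast strain, with defined DNA repair or cell cycle alteration. Growth was scored as inhibition against vehicle-only controls.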
Assay [3] in a line: NCI Yeast Anticancer Drug Screen. Data for the sgs1 mgt1 strain (AID 161).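 Also: 0% = growth of cultures given vehicle only.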 The conditions noted are these: S. cerevisiae sgs1 mgt1 strain, hits give high values. Summed up: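 Read-out: growth inhibition vs vehicle controls. Cells: mutant yeast strain deficient in DNA damage repair.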
Assay [4] in a line: NCI Yeast Anticancer Drug Screen. Data for the cln2 rad14 strain (AID 165).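 Also: 0% = growth equal to vehicle treated cultures.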 The conditions noted are these: S. cerevisiae cln2 rad14 strain, hits give high values. Put shortly: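 Growth of compound-exposed yeast (cln2 rad14 genotype) measured and expressed as inhibition relative to vehicle.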
Assay [5] is described as follows: NCI Yeast Anticancer Drug Screen. Data for the bub3 strain (AID 167). The conditions noted are these: S. cerevisiae bub3 mutant strain, hits give high values. Summed up:
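Part of a panel of yeast mutants defective in DNA damage repair or cell cycle regulation. Each strain is grown with compound, and inhibition is calculated relative to solvent-treated cultures.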

Assay [6] is described as follows: NCI Yeast Anticancer Drug Screen. Data for the mlh1 rad18 strain (AID 175). Conditions: S. cerevisiae mlh1 rad18 strain growth inhibition, hits give high values. Summed up:
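In this whole-cell yeast screen, a strain with altered DNA damage repair is challenged with compound, and its growth is measured against matched vehicle-treated controls.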

Setting [7] is: at 5.0 µM (retest, dose inferred, filed as 0.5).
Where [8] appears, read: at 50.0 µM (retest, dose inferred, filed as 5.0).

About 79,000 compounds went through this panel and 15% of them were active in at least one assay; those are over-represented in the sample as a whole. Values without a mark were called inactive. The source made the active and inactive calls. Rule as the data show it: active = growth inhibition above about 70%; inactive = the rest.

As for `C/C(=N/NC(=O)c1ccccc1S(N)(=O)=O)C(CN1CCCCC1)C(C1=C(O)C2C=CC=CC2OC1=O)c1ccccc1` (configuration not stated), the growth inhibition was 41% in assay [1] (setting [7]); 41% in assay [1] (setting [8]); 89.7% (active) in assay [1] (at 50.0 µM); 25% in assay [2] (setting [7]); 25% in assay [2] (setting [8]); 91.4% (active) in assay [2] (at 50.0 µM). Besides, the growth inhibition in assay [3] (setting [7]) is 19%; in assay [3] (setting [8]) it was 19%; in assay [3] (at 50.0 µM), 91% (active); in assay [4] (setting [7]), 8%; in assay [4] (setting [8]), 8%; in assay [4] (at 50.0 µM), 88.8% (active). Moreover, the growth inhibition in assay [5] (setting [7]) was 31%; in assay [5] (setting [8]) it was 31%; in assay [5] (at 50.0 µM), 88.8% (active); in assay [6] (setting [7]), 22%; in assay [6] (setting [8]), 22%; in assay [6] (at 50.0 µM), 88% (active).
Regarding `O=C1C(c2c[nH]c3ccccc23)=Nc2ccc(Br)cc21`, the growth inhibition in assay [1] (setting [7]) was 19%; in assay [1] (setting [8]) it was 33%; in assay [1] (at 50.0 µM), 86.8% (active); in assay [2] (setting [7]) it was 26%; in assay [2] (setting [8]), 35%; in assay [2] (at 50.0 µM) it was 61.4%. Moreover, the growth inhibition in assay [3] (setting [7]) was 25%; in assay [3] (setting [8]), 29%; in assay [3] (at 50.0 µM) it was 73% (active); in assay [4] (setting [7]), 15%; in assay [4] (setting [8]), 34%; in assay [4] (at 50.0 µM), 53.5%. In addition, the growth inhibition in assay [5] (setting [7]) was 45%; in assay [5] (setting [8]), 53%; in assay [5] (at 50.0 µM), 90% (active); in assay [6] (setting [7]), 24%; in assay [6] (setting [8]), 35%; in assay [6] (at 50.0 µM), 83.7% (active).
Take `CCOc1ccc(N=NS(=O)(=O)O)cc1`: the growth inhibition in assay [1] (setting [7]) is -8%; in assay [1] (setting [8]), 14%; in assay [1] (at 50.0 µM) it was 61.1%; in assay [2] (setting [7]) it was -11%; in assay [2] (setting [8]), -23%; in assay [2] (at 50.0 µM), -5.45%. In addition, the growth inhibition in assay [3] (setting [7]) is -12%; in assay [3] (setting [8]) it was -24%; in assay [3] (at 50.0 µM) it was -6.5%; in assay [4] (setting [7]) it was -29%; in assay [4] (setting [8]) it was -88%; in assay [4] (at 50.0 µM), 15%. Besides, the growth inhibition in assay [5] (setting [7]) is -7%; in assay [5] (setting [8]), -13%; in assay [5] (at 50.0 µM), -23.1%; in assay [6] (setting [7]) it was -2%; in assay [6] (setting [8]), -5%; in assay [6] (at 50.0 µM) it was 9.4%.
Regarding `O=C(Nc1ccccc1C(=O)O)c1ccccc1`, the growth inhibition is -7% in assay [1] (setting [7]); 50% in assay [1] (setting [8]); 44% in assay [1] (at 50.0 µM); 2% in assay [2] (setting [7]); -6% in assay [2] (setting [8]); 23.5% in assay [2] (at 50.0 µM). The growth inhibition in assay [3] (setting [7]) was -5%; in assay [3] (setting [8]) it was -22%; in assay [3] (at 50.0 µM), 79.7% (active); in assay [4] (setting [7]) it was -2%; in assay [4] (setting [8]), -14%; in assay [4] (at 50.0 µM), -11.6%. Also, the growth inhibition was -14% in assay [5] (setting [7]); 30% in assay [5] (setting [8]); 36% in assay [5] (at 50.0 µM); -7% in assay [6] (setting [7]); 23% in assay [6] (setting [8]); 78.2% (active) in assay [6] (at 50.0 µM).
Regarding `C#Cc1cccc(N=Cc2cc(Cl)cc(Cl)c2O)c1`, the growth inhibition is 13% in assay [1] (setting [7]); 90% (active) in assay [1] (setting [8]); 94.6% (active) in assay [1] (at 50.0 µM); 8% in assay [2] (setting [7]); 90% (active) in assay [2] (setting [8]); 94.3% (active) in assay [2] (at 50.0 µM). The growth inhibition in assay [3] (setting [7]) is 20%; in assay [3] (setting [8]), 97% (active); in assay [3] (at 50.0 µM), 97.8% (active); in assay [4] (setting [7]) it was -1%; in assay [4] (setting [8]), 91% (active); in assay [4] (at 50.0 µM), 62.4%. Also, the growth inhibition in assay [5] (setting [7]) is -1%; in assay [5] (setting [8]), 80% (active); in assay [5] (at 50.0 µM), 89.9% (active); in assay [6] (setting [7]), 20%; in assay [6] (setting [8]), 98% (active); in assay [6] (at 50.0 µM), 97.2% (active).
As for `Nc1cc(Cl)ccc1S`, the growth inhibition was 79% (active) in assay [1] (setting [7]); 48% in assay [1] (setting [8]); 99.5% (active) in assay [1] (at 50.0 µM); 99% (active) in assay [2] (setting [7]); 89% (active) in assay [2] (setting [8]); 99.5% (active) in assay [2] (at 50.0 µM). Further, the growth inhibition in assay [3] (setting [7]) was 83% (active); in assay [3] (setting [8]), 47%; in assay [3] (at 50.0 µM), 99.5% (active); in assay [4] (setting [7]), 25%; in assay [4] (setting [8]), 53%; in assay [4] (at 50.0 µM) it was 99% (active). The growth inhibition in assay [5] (setting [7]) was 31%; in assay [5] (setting [8]), 91% (active); in assay [5] (at 50.0 µM), 99.3% (active); in assay [6] (setting [7]), 83% (active); in assay [6] (setting [8]), 75% (active); in assay [6] (at 50.0 µM), 99.5% (active).
Regarding `COc1cc(Br)c(CC(NC=O)c2ccc3c(c2)OCO3)cc1OC` (configuration not stated), the growth inhibition in assay [1] (setting [7]) is -4%; in assay [1] (setting [8]), 81% (active); in assay [1] (at 50.0 µM) it was 62.5%; in assay [2] (setting [7]) it was -3%; in assay [2] (setting [8]), 74% (active); in assay [2] (at 50.0 µM) it was 66.3%. Moreover, the growth inhibition in assay [3] (setting [7]) was -5%; in assay [3] (setting [8]) it was 95% (active); in assay [3] (at 50.0 µM) it was 36.5%; in assay [4] (setting [7]), 4%; in assay [4] (setting [8]), 95% (active); in assay [4] (at 50.0 µM) it was 57.4%. Further, the growth inhibition in assay [5] (setting [7]) is 3%; in assay [5] (setting [8]) it was 98% (active); in assay [5] (at 50.0 µM), 96.3% (active); in assay [6] (setting [7]), -1%; in assay [6] (setting [8]) it was 81% (active); in assay [6] (at 50.0 µM), 56.5%.
As to `O=C1c2ccc(S(=O)(=O)O)cc2C(=O)c2ccc(S(=O)(=O)O)cc21`, the growth inhibition is 3% in assay [1] (setting [7]); 23% in assay [1] (setting [8]); 49.3% in assay [1] (at 50.0 µM); -1% in assay [2] (setting [7]); 21% in assay [2] (setting [8]); 25.5% in assay [2] (at 50.0 µM). Further, the growth inhibition in assay [3] (setting [7]) is 5%; in assay [3] (setting [8]), 36%; in assay [3] (at 50.0 µM) it was 47.5%; in assay [4] (setting [7]), 2%; in assay [4] (setting [8]), 26%; in assay [4] (at 50.0 µM), -62.8%. In addition, the growth inhibition was 1% in assay [5] (setting [7]); 19% in assay [5] (setting [8]); 55.4% in assay [5] (at 50.0 µM); 4% in assay [6] (setting [7]); 31% in assay [6] (setting [8]); 74% (active) in assay [6] (at 50.0 µM).
For `COc1cc(/C=N/NC(=S)Nc2ccccc2)ccc1O`, the growth inhibition was -20% in assay [1] (setting [7]); 13% in assay [1] (setting [8]); 20.8% in assay [1] (at 50.0 µM); -10% in assay [2] (setting [7]); 34% in assay [2] (setting [8]); 27.4% in assay [2] (at 50.0 µM). The growth inhibition was -7% in assay [3] (setting [7]); 82% (active) in assay [3] (setting [8]); 66.7% in assay [3] (at 50.0 µM); -11% in assay [5] (setting [7]); 60% in assay [5] (setting [8]); 77.7% (active) in assay [5] (at 50.0 µM). Also, the growth inhibition in assay [6] (setting [7]) was -16%; in assay [6] (setting [8]), 49%; in assay [6] (at 50.0 µM), 30.1%.
Take `Clc1ccc(COC(CN2CCOCC2)c2ccccc2)c(Cl)c1` (configuration not stated): the growth inhibition in assay [1] (setting [7]) was 2%; in assay [1] (setting [8]) it was 89% (active); in assay [1] (at 50.0 µM), 94.8% (active); in assay [2] (setting [7]), 8%; in assay [2] (setting [8]), 92% (active); in assay [2] (at 50.0 µM) it was 96.2% (active). Also, the growth inhibition in assay [3] (setting [7]) is 19%; in assay [3] (setting [8]), 98% (active); in assay [3] (at 50.0 µM), 96% (active); in assay [4] (setting [7]), 11%; in assay [4] (setting [8]), 83% (active); in assay [4] (at 50.0 µM) it was 98.2% (active). In addition, the growth inhibition in assay [5] (setting [7]) is 23%; in assay [5] (setting [8]), 95% (active); in assay [5] (at 50.0 µM), 94.9% (active); in assay [6] (setting [7]) it was 11%; in assay [6] (setting [8]) it was 87% (active); in assay [6] (at 50.0 µM), 97.6% (active).
